Compounds without any hit were thinned out: in the full panel of roughly 83,000, 20% have a hit.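 48-hour exposure, single concentration, 96-well plates; percent growth endpoint where 0 means no net growth. Active: below 10.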 Activity calls are given as the source filed them.
How the values were obtained:
Assay in all cases: NCI-60 one-dose screen, 48 h (100 = growth as untreated, 0 = no growth, -100 = all killed)
Settings in all cases: 10 µM unless noted
DU-145 prostate = system: DU-145 prostate
K-562 leukemia = system: K-562 leukemia
MALME-3M melanoma = system: MALME-3M melanoma
MDA-MB-231 breast = system: MDA-MB-231 breast
RXF 393 renal = system: RXF 393 renal
SF-268 CNS = system: SF-268 CNS
SF-295 CNS = system: SF-295 CNS
SF-539 CNS = system: SF-539 CNS
UACC-257 melanoma = system: UACC-257 melanoma
M14 melanoma = system: M14 melanoma

Measured: growth

CC(=O)OCC1OC(OC2C(COC(C)=O)OC(OCCC[S-])C(OC(C)=O)C2OC(C)=O)C(OC(C)=O)C(OC(C)=O)C1OC(C)=O.[Au+].c1ccc(CN2[CH-]N(Cc3ccccc3)C(c3ccccc3)=C2c2ccccc2)cc1 (stereo not given)
active: K-562 leukemia 4.75% | MALME-3M melanoma -8.9% | MDA-MB-231 breast -34.7% | SF-295 CNS 7.32%
inactive: DU-145 prostate 26.1% | RXF 393 renal 25.7% | SF-268 CNS 40.1% | SF-539 CNS 35.6% | UACC-257 melanoma 12.5% | M14 melanoma 25%

COc1cc2c(cc1OCCCOc1cc3c(cc1OC)C(=O)N1CC(F)(F)C[C@H]1C=N3)N=C[C@@H]1CC(F)(F)CN1C2=O
active: K-562 leukemia 9.11% | MALME-3M melanoma -57.6% | RXF 393 renal -65.5% | SF-295 CNS 8.54% | SF-539 CNS -27.9% | M14 melanoma -0.895%
inactive: DU-145 prostate 17% | MDA-MB-231 breast 16% | SF-268 CNS 30.4% | UACC-257 melanoma 34.9%

Cc1cc(C)c2nc(Nc3nc(C)c(C)c(=O)[nH]3)nc(C)c2c1
active: MALME-3M melanoma -6.48% | RXF 393 renal -32.4%
inactive: DU-145 prostate 19.1% | K-562 leukemia 12.2% | MDA-MB-231 breast 27.8% | SF-268 CNS 26.9% | SF-295 CNS 11% | SF-539 CNS 13.5% | UACC-257 melanoma 14.1% | M14 melanoma 13.7%

CCOC(=O)c1c(-c2ccc(O)cc2)c(C#N)c2c(C#N)c(N)nn2c1N
inactive: DU-145 prostate 83% | K-562 leukemia 19.8% | MALME-3M melanoma 39.4% | MDA-MB-231 breast 67% | RXF 393 renal 76.2% | SF-268 CNS 71.8% | SF-295 CNS 79.9% | SF-539 CNS 66.9% | UACC-257 melanoma 93% | M14 melanoma 45.2%

O=C1CCC23OC(C(O)c4ccccc4N12)C1C(Br)=NOC13 (stereo not given)
inactive: DU-145 prostate 107% | K-562 leukemia 96.3% | MALME-3M melanoma 102% | MDA-MB-231 breast 105% | RXF 393 renal 114% | SF-268 CNS 91.9% | SF-295 CNS 106% | SF-539 CNS 93.3% | UACC-257 melanoma 98.1% | M14 melanoma 104%

Nc1ccc(C(=O)Nc2cccc(C(=O)Nc3ccc4c(O)c(N=Nc5ccc(N=Nc6ccc(S(=O)(=O)O)cc6)cc5)c(S(=O)(=O)O)cc4c3)c2)cc1
inactive: DU-145 prostate 107% | K-562 leukemia 88.1% | MALME-3M melanoma 93.8% | MDA-MB-231 breast 101% | RXF 393 renal 109% | SF-268 CNS 102% | SF-295 CNS 104% | SF-539 CNS 102% | UACC-257 melanoma 111% | M14 melanoma 97.3%

C#CCN(CCCOc1ccc(Cl)cc1Cl)CCCSC(=O)CCCCCN1/C(=C\C=C2/CCCC(/C=C/C3=[N+](CCCCCC(=O)[O-])c4ccccc4C3(C)C)=C2Cl)C(C)(C)c2ccccc21
active: K-562 leukemia 0.955% | MALME-3M melanoma -56.2% | MDA-MB-231 breast -6.25% | RXF 393 renal -45.2% | SF-268 CNS 7.44% | SF-539 CNS -50.2%
inactive: DU-145 prostate 47% | SF-295 CNS 53.3% | UACC-257 melanoma 30.8% | M14 melanoma 49.7%

CC1CCCN(CCCCCOc2ccc3oc4ccccc4c(=O)c3c2)C1 (stereo not given)
active: MALME-3M melanoma 4.45% | UACC-257 melanoma -18.8% | M14 melanoma 5.02%
inactive: DU-145 prostate 85.1% | K-562 leukemia 17.3% | MDA-MB-231 breast 67.8% | RXF 393 renal 60.8% | SF-268 CNS 72.5% | SF-295 CNS 72.9% | SF-539 CNS 77.2%

COc1cccc(NC(=O)Nc2ccc(Nc3ncnc4[nH]c(C)c(C)c34)cc2)c1
inactive: DU-145 prostate 110% | K-562 leukemia 94.4% | MALME-3M melanoma 122% | MDA-MB-231 breast 108% | RXF 393 renal 111% | SF-268 CNS 94% | SF-295 CNS 95.5% | SF-539 CNS 69.3% | UACC-257 melanoma 98.3% | M14 melanoma 106%

Cc1ccc(-c2nc(C#N)c(S(=O)(=O)N(C)CCO)o2)cc1
inactive: DU-145 prostate 90.2% | K-562 leukemia 25% | MALME-3M melanoma 60.1% | MDA-MB-231 breast 81.4% | RXF 393 renal 107% | SF-268 CNS 72.6% | SF-295 CNS 104% | SF-539 CNS 43% | UACC-257 melanoma 77.9% | M14 melanoma 61.7%

CCCCCCN1C(=O)CN=C1Nc1ccc2cc3ccc(NC4=NCC(=O)N4CCCCCC)cc3nc2c1
active: K-562 leukemia -12.1%
inactive: DU-145 prostate 40.5% | MALME-3M melanoma 71.5% | MDA-MB-231 breast 30.7% | RXF 393 renal 11.6% | SF-268 CNS 47.5% | SF-295 CNS 82.7% | SF-539 CNS 76.6% | UACC-257 melanoma 103% | M14 melanoma 68.2%

C/C(=N/Nc1nc2ccccc2n1C)c1ccccn1
inactive: DU-145 prostate 16.2% | MALME-3M melanoma 11.6% | MDA-MB-231 breast 28.8% | SF-268 CNS 10.7%
active: K-562 leukemia 5.81% | RXF 393 renal -12.5% | SF-295 CNS 8.08% | SF-539 CNS 0.5% | UACC-257 melanoma -29.2% | M14 melanoma -4.55%

Oc1ccccc1-c1nc2c3ccccc3c3ccccc3c2o1
inactive: DU-145 prostate 104% | K-562 leukemia 88.1% | MALME-3M melanoma 91.9% | MDA-MB-231 breast 81.7% | RXF 393 renal 109% | SF-268 CNS 89.8% | SF-295 CNS 115% | SF-539 CNS 105% | UACC-257 melanoma 101% | M14 melanoma 103%

CCCCCCCCCCCCCC1=NCC[N+]1(CCO)Cc1ccccc1 (stereo not given)
active: DU-145 prostate -89.2% | K-562 leukemia -50.9% | MALME-3M melanoma -75.8% | MDA-MB-231 breast -79.9% | RXF 393 renal -92.3% | SF-268 CNS -69.9% | SF-295 CNS -71.7% | SF-539 CNS -93.8% | UACC-257 melanoma -71.8% | M14 melanoma -79.4%

O=C1Nc2ccccc2C12C=C(c1ccccc1)Nc1c2c(-c2ccccc2)nn1-c1ccccc1 (stereo not given)
active: RXF 393 renal 5.5%
inactive: DU-145 prostate 83.4% | K-562 leukemia 37.5% | MALME-3M melanoma 98.5% | MDA-MB-231 breast 85.6% | SF-268 CNS 58.5% | SF-295 CNS 42.1% | SF-539 CNS 86.4% | UACC-257 melanoma 88.7% | M14 melanoma 58.2%

COc1ccc(/C=C/C(=O)/C=C(/C=C/c2ccc(OC)c(OC)c2)OB(F)F)cc1OC
inactive: DU-145 prostate 35.1% | K-562 leukemia 17.4% | MALME-3M melanoma 25.4% | MDA-MB-231 breast 21% | SF-268 CNS 34.9% | SF-295 CNS 69.4% | SF-539 CNS 28.8% | UACC-257 melanoma 59.1% | M14 melanoma 11.1%
active: RXF 393 renal -10.8%

Nc1ccc(C2=NN(C(=O)c3cc(-c4ccc(Cl)cc4)nc4ccccc34)C(c3ccc(Cl)cc3)C2)cc1 (stereo not given)
inactive: DU-145 prostate 27.2% | K-562 leukemia 13.2% | MALME-3M melanoma 63% | MDA-MB-231 breast 63.2% | SF-268 CNS 55% | SF-295 CNS 18.2% | UACC-257 melanoma 57.5%
active: RXF 393 renal -4.45% | SF-539 CNS 8.98% | M14 melanoma 6.28%

O=C1Nc2ccc(Cl)cc2/C1=N/c1nc(-c2ccc(F)cc2)cs1
inactive: DU-145 prostate 69.8% | K-562 leukemia 14.6% | MALME-3M melanoma 53.6% | MDA-MB-231 breast 31.3% | RXF 393 renal 37% | SF-268 CNS 46% | SF-295 CNS 39.6% | SF-539 CNS 48.6% | UACC-257 melanoma 36.5% | M14 melanoma 38.7%

CNC(=O)c1cc(Oc2ccc3c(c2)sc2nc(-c4ccc(NC(C)=O)cc4)cn23)ccn1
active: RXF 393 renal 8.2%
inactive: DU-145 prostate 23.1% | K-562 leukemia 50.5% | MALME-3M melanoma 71.8% | MDA-MB-231 breast 59.5% | SF-268 CNS 64% | SF-295 CNS 26.2% | SF-539 CNS 62.8% | UACC-257 melanoma 70.9% | M14 melanoma 46.5%

NC[C@@H]1CCN(c2cc3c(cc2F)c(=O)n(N)c(=O)n3Cc2ccc(-c3ccccc3)cc2)C1
inactive: DU-145 prostate 102% | MALME-3M melanoma 121% | MDA-MB-231 breast 89.7% | RXF 393 renal 74.7% | SF-268 CNS 83.1% | SF-295 CNS 96.5% | SF-539 CNS 90% | UACC-257 melanoma 112% | M14 melanoma 68.8%
active: K-562 leukemia -44%

O=C(Nc1ccccc1)NS(=O)(=O)c1c[nH]c(=S)[nH]c1=O
inactive: DU-145 prostate 105% | K-562 leukemia 103% | MALME-3M melanoma 100% | MDA-MB-231 breast 105% | RXF 393 renal 127% | SF-268 CNS 97.1% | SF-295 CNS 97.8% | SF-539 CNS 99.8% | UACC-257 melanoma 92.5% | M14 melanoma 104%

c1ccc(-c2n(Cc3ccc4ccccc4n3)cc[n+]2Cc2ccc3ccccc3c2)cc1
active: K-562 leukemia 5.02% | MALME-3M melanoma -20% | MDA-MB-231 breast -6.39% | RXF 393 renal -8.14% | SF-295 CNS -7.2% | UACC-257 melanoma -27.1% | M14 melanoma -24.8%
inactive: DU-145 prostate 28.2% | SF-268 CNS 20.5% | SF-539 CNS 11.5%

COc1ccc(OCC(=O)OC(C)C)cc1
inactive: DU-145 prostate 101% | K-562 leukemia 98.7% | MALME-3M melanoma 91.1% | MDA-MB-231 breast 98.1% | RXF 393 renal 80.5% | SF-268 CNS 92.5% | SF-295 CNS 96.6% | SF-539 CNS 98% | UACC-257 melanoma 97.7% | M14 melanoma 98.6%

N#Cc1c(-c2ccc(Cl)cc2)cc(-c2cc3ccccc3o2)nc1SCC(=O)c1ccc(Cl)cc1
inactive: DU-145 prostate 121% | K-562 leukemia 118% | MALME-3M melanoma 90.6% | MDA-MB-231 breast 95.5% | RXF 393 renal 116% | SF-268 CNS 99.3% | SF-295 CNS 90.1% | SF-539 CNS 112% | UACC-257 melanoma 112% | M14 melanoma 96.9%

C=C1C(=O)O[C@H]2[C@H]1CC/C(COC(=O)NCC(=O)Nc1ccc(OC)c(C(N)=O)c1O)=C\CC[C@@]1(C)O[C@@H]21
active: K-562 leukemia 8.95% | SF-539 CNS 7.54%
inactive: DU-145 prostate 66.4% | MALME-3M melanoma 59.7% | MDA-MB-231 breast 68.2% | RXF 393 renal 16.5% | SF-268 CNS 70.8% | SF-295 CNS 101% | UACC-257 melanoma 53.3% | M14 melanoma 62.9%

c1cc(CNC23CC4CC(CC(C4)C2)C3)cc(C[N+](Cc2cccc(CNC34CC5CC(CC(C5)C3)C4)c2)(Cc2cccc(CNC34CC5CC(CC(C5)C3)C4)c2)Cc2cccc(CNC34CC5CC(CC(C5)C3)C4)c2)c1 (stereo not given)
active: DU-145 prostate -4.07% [42 µM] | K-562 leukemia 4.99% [42 µM] | MALME-3M melanoma 6.44% [42 µM] | RXF 393 renal 4.56% [42 µM]
inactive: MDA-MB-231 breast 16.7% [42 µM] | SF-268 CNS 26.9% [42 µM] | SF-295 CNS 54.4% [42 µM] | SF-539 CNS 16.9% [42 µM] | UACC-257 melanoma 41.5% [42 µM] | M14 melanoma 24.3% [42 µM]
